From PubChem BioAssay
Results filed as inconclusive are left out. Activity calls are given as the source filed them.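 Rule for the calls, unless noted: active = normalized viability below 100% at a tested concentration; inactive = the rest.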

Key:
[1] = growth inhibition of DIPG glioma cells, dose response, cell-based, SU-DIPG-XVII, MIPE5.0, CellTiter-Glo, qHTS (AID 1347060; cut-off not given, nearly all actives have AC50 up to about 26 µM;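 note: cells exposed to compound for 48 hours before viability readout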); details: SU-DIPG-XVII viability, CellTiter-Glo ATP luminescence
[2] = growth inhibition of DIPG glioma cells, dose response, cell-based, SU-DIPG-IV, MIPE4.0, CellTiter-Glo, qHTS (AID 1347063; cut-off not given, nearly all actives have AC50 up to about 30 µM;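 note: compound exposure lasted 48 hours before the viability readout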); details: SU-DIPG-IV viability, CellTiter-Glo ATP luminescence
[3] = growth inhibition of DIPG glioma cells, dose response, cell-based, SU-DIPG-XIII, MIPE5.0, CellTiter-Glo, qHTS (AID 1347064; cut-off not given, nearly all actives have AC50 up to about 23 µM;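 note: cells exposed to compound for 48 hours before the viability read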); details: SU-DIPG-XIII viability, CellTiter-Glo ATP luminescence
[4] = viability loss in pontine glioma line – cell-based, SU-DIPG-XXV, MIPE5.0, CellTiter-Glo, qHTS, dose response (AID 1347065; cut-off not given, nearly all actives have AC50 up to about 26 µM;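 note: cells exposed to compound for 48 hours before ATP readout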); details: CellTiter-Glo ATP luminescence
[5] = SU-DIPG-VI glioma cell viability, MIPE4.0 library, CellTiter-Glo luminescence, qHTS (AID 1347066; cut-off not given, nearly all actives have AC50 up to about 30 µM;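 note: cells exposed to compound for 48 hours before readout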); details: CellTiter-Glo ATP luminescence
[6] = JHH-DIPG-1 glioma cell viability, MIPE5.0 library, CellTiter-Glo luminescence, qHTS (AID 1347067; cut-off not given, nearly all actives have AC50 up to about 26 µM;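 note: cells exposed to compound for 48 hours before readout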); details: JHH-DIPG-1 glioma viability, CellTiter-Glo ATP luminescence
[7] = SU-DIPG-XXV glioma cell viability, MIPE5.0 library, qHTS (AID 1347068; cut-off not given, nearly all actives have IC50 up to about 30 µM;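 note: cells exposed to compound for 48 hours before viability readout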)
[8] = sensitizers of A549 cells to miR-34 induction, primary screen, imaging, A549 dox-inducible miR-34, nuclei and caspase counts (AID 1347080;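 active = compounds whose cell count with miR-34 switched on is under 0.7 times the count with it off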); details: A549 miR-34 inducible, Hoechst nuclei count, 48 h
[9] = modifiers of HSF1 nuclear foci, imaging, Selleck Cancer Library (AID 1347162; in the data active = plate-normalised HSF1 focus index below about 0.46); details: human cells, at 10 µM; SSMD: measured here: HSF1 foci SSMD mean; cell count: measured here: cell number; plate-normalised HSF1 focus index: stronger effect = lower value
[10] = survival rescue of mitochondrial mutant cells in low glucose, primary screen, MELAS cybrids, Rieske KO mouse fibroblasts, CellTiter-Glo (AID 1508586;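 active = mean z-score across replicates of 1.96 or higher in either the MELAS or the Rieske mutant cell line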;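 note: z relative to plate mean and SD of compound and empty wells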)
[11] = ovarian cancer cell viability with rucaparib, profiling panel, oncology-focused library, rucaparib conditional (AID 1508598); details: patient-derived ovarian cancer cells, CellTiter-Glo viability, 144 h, stronger effect = lower value
[12] = growth inhibition of DIPG glioma cells, dose response, cell-based, JHH-DIPG-1, MIPE4.0, CellTiter-Glo, qHTS (AID 1347062; cut-off not given, nearly all actives have AC50 up to about 27 µM); details: JHH-DIPG-1 viability, CellTiter-Glo ATP luminescence
[13] = stronger effect = lower value, cell number ratio, induced over uninduced
[14] = measured here: relative caspase fold change +Dox/-Dox
[15] = measured here: total cells with miR-34 induction, stronger effect = lower value
[16] = measured here: total cells without miR-34 induction
[17] = MELAS cybrid survival, CellTiter-Glo 48 h, stronger effect = higher value
[18] = Rieske KO mouse fibroblast survival, CellTiter-Glo 72 h
[19] = at 0.000305 µM, OCI-C5x cells, with rucaparib 10 µM, 100% = cells with rucaparib alone
[20] = at 0.000305 µM, OCI-C5x cells, without rucaparib
[21] = at 0.000305 µM, OCI-P5x cells, with rucaparib 20 µM, 100% = cells with rucaparib alone
[22] = at 0.000305 µM, OCI-P5x cells, without rucaparib
[23] = at 0.00122 µM, OCI-C5x cells, with rucaparib 10 µM, 100% = cells with rucaparib alone
[24] = at 0.00122 µM, OCI-C5x cells, without rucaparib
[25] = at 0.00122 µM, OCI-P5x cells, with rucaparib 20 µM, 100% = cells with rucaparib alone
[26] = at 0.00122 µM, OCI-P5x cells, without rucaparib
[27] = at 0.00488 µM, OCI-C5x cells, with rucaparib 10 µM, 100% = cells with rucaparib alone
[28] = at 0.00488 µM, OCI-C5x cells, without rucaparib
[29] = at 0.00488 µM, OCI-P5x cells, with rucaparib 20 µM, 100% = cells with rucaparib alone
[30] = at 0.00488 µM, OCI-P5x cells, without rucaparib
[31] = at 0.0195 µM, OCI-C5x cells, with rucaparib 10 µM, 100% = cells with rucaparib alone
[32] = at 0.0195 µM, OCI-C5x cells, without rucaparib
[33] = at 0.0195 µM, OCI-P5x cells, with rucaparib 20 µM, 100% = cells with rucaparib alone
[34] = at 0.0195 µM, OCI-P5x cells, without rucaparib
[35] = at 0.0781 µM, OCI-C5x cells, with rucaparib 10 µM, 100% = cells with rucaparib alone
[36] = at 0.0781 µM, OCI-C5x cells, without rucaparib
[37] = at 0.0781 µM, OCI-P5x cells, with rucaparib 20 µM, 100% = cells with rucaparib alone
[38] = at 0.0781 µM, OCI-P5x cells, without rucaparib
[39] = at 0.313 µM, OCI-C5x cells, with rucaparib 10 µM, 100% = cells with rucaparib alone
[40] = at 0.313 µM, OCI-C5x cells, without rucaparib
[41] = at 0.313 µM, OCI-P5x cells, with rucaparib 20 µM, 100% = cells with rucaparib alone
[42] = at 0.313 µM, OCI-P5x cells, without rucaparib
[43] = at 1.25 µM, OCI-C5x cells, with rucaparib 10 µM, 100% = cells with rucaparib alone
[44] = at 1.25 µM, OCI-C5x cells, without rucaparib
[45] = at 1.25 µM, OCI-P5x cells, with rucaparib 20 µM, 100% = cells with rucaparib alone
[46] = at 1.25 µM, OCI-P5x cells, without rucaparib
[47] = at 5 µM, OCI-C5x cells, with rucaparib 10 µM, 100% = cells with rucaparib alone
[48] = at 5 µM, OCI-C5x cells, without rucaparib
[49] = at 5 µM, OCI-P5x cells, with rucaparib 20 µM, 100% = cells with rucaparib alone
[50] = at 5 µM, OCI-P5x cells, without rucaparib

COC(=O)c1ccc2c(C(=Nc3ccc(N(C)C(=O)CN4CCN(C)CC4)cc3)c3ccccc3)c(O)[nH]c2c1
2.23: SSMD [9]
active: AC50 [1] 1.48 µM | AC50 [2] 9.35 µM | AC50 [3] 2.09 µM | AC50 [4] 1.66 µM | AC50 [6] 5.9 µM | IC50 [7] 3.32 µM | viability [11, 25] 95.9% | viability [11, 29] 95.7% | viability [11, 33] 94.4% | viability [11, 34] 97.5% | viability [11, 37] 93% | viability [11, 38] 96.8% | viability [11, 41] 87% | viability [11, 42] 97.6% | viability [11, 45] 66.6% | viability [11, 46] 73.9% | viability [11, 49] 51.6% | viability [11, 50] 59.1%
5790: cell count [8, 15]
6370: cell count [8, 16]
-1.1: z-score [10, 18]
inactive: outcome [5] | fold change [8, 13] 0.909 | plate-normalised HSF1 focus index [9] 1.08 | z-score [10, 17] -0.457 | viability [11, 19] 119% | viability [11, 20] 127% | viability [11, 21] 103% | viability [11, 22] 111% | viability [11, 23] 107% | viability [11, 24] 128% | viability [11, 26] 102% | viability [11, 27] 114% | viability [11, 28] 118% | viability [11, 30] 104% | viability [11, 31] 120% | viability [11, 32] 115% | viability [11, 35] 116% | viability [11, 36] 116% | viability [11, 39] 128% | viability [11, 40] 118% | viability [11, 43] 124% | viability [11, 44] 116% | viability [11, 47] 124% | viability [11, 48] 118%
1.19: fold change [8, 14]
7520: cell count [9]

CC(C)CNc1ccnc(NCc2csc(-c3ccccc3)n2)n1
active: AC50 [1] 16.6 µM | AC50 [2] 16.6 µM | AC50 [3] 14.8 µM | AC50 [4] 16.6 µM | AC50 [5] 20.9 µM | AC50 [6] 20.9 µM

Cc1cc(Nc2cc(CN3CCOCC3)c3nc(C)c(Cc4ccc(Cl)cc4F)n3n2)n[nH]1
inactive: fold change [8, 13] 1.46 | z-score [10, 17] -0.366
982: cell count [8, 16]
-1.27: z-score [10, 18]
active: AC50 [1] 1.32 µM | AC50 [2] 11.8 µM | AC50 [3] 10.5 µM | AC50 [4] 1.18 µM | AC50 [5] 23.5 µM | AC50 [6] 3.32 µM | IC50 [7] 8.33 µM
1440: cell count [8, 15]
0.647: fold change [8, 14]

COc1cc(C)c(Sc2cnc(NC(=O)c3ccc(CNC(C)C(C)C)cc3)s2)cc1C(=O)N1CCN(C(C)=O)CC1 (stereo not given)
active: AC50 [1] 14.8 µM | AC50 [2] 18.7 µM | AC50 [3] 8.33 µM | AC50 [4] 10.5 µM | AC50 [5] 14.8 µM | AC50 [6] 16.6 µM | IC50 [7] 14.8 µM

CNC(=O)c1cccc(-c2ccc3c(N4CCOC[C@@H]4C)nc(N4CCOC[C@@H]4C)nc3n2)c1
active: AC50 [1] 1.32 µM | AC50 [2] 0.0209 µM | AC50 [3] 0.118 µM | AC50 [4] 0.372 µM

Clc1ccc(COC(Cn2ccnc2)c2ccc(Cl)cc2Cl)c(Cl)c1 (stereo not given)
active: AC50 [1] 26.3 µM | AC50 [4] 23.5 µM | AC50 [6] 20.9 µM
inactive: outcome [12]

CCOc1cc2ncc(C#N)c(Nc3ccc(OCc4ccccn4)c(Cl)c3)c2cc1NC(=O)/C=C/CN(C)C
inactive: outcome [5] | plate-normalised HSF1 focus index [9] 0.928
-1.15: SSMD [9]
active: AC50 [1] 14.8 µM | AC50 [2] 0.148 µM | AC50 [3] 5.9 µM | AC50 [4] 0.934 µM | AC50 [6] 5.25 µM
7340: cell count [9]

Cc1ccc(F)c(NC(=O)Nc2ccc(-c3cccc4[nH]nc(N)c34)cc2)c1
4.01: SSMD [9]
2860: cell count [8, 16]
6540: cell count [9]
0.36: z-score [10, 18]
active: AC50 [1] 14.8 µM | AC50 [2] 14.8 µM | AC50 [3] 7.42 µM | AC50 [4] 8.33 µM | AC50 [6] 1.05 µM | IC50 [7] 18.6 µM | viability [11, 21] 85.4% | viability [11, 22] 19.5% | viability [11, 25] 81.6% | viability [11, 26] 16.8% | viability [11, 29] 96.5% | viability [11, 30] 97.7% | viability [11, 34] 97.3% | viability [11, 41] 91.5% | viability [11, 42] 90.2% | viability [11, 45] 99.2% | viability [11, 46] 87.8% | viability [11, 47] 83.6% | viability [11, 49] 14.3% | viability [11, 50] 35.5%
0.989: fold change [8, 14]
2590: cell count [8, 15]
inactive: fold change [8, 13] 0.905 | plate-normalised HSF1 focus index [9] 1.21 | z-score [10, 17] -0.438 | viability [11, 19] 110% | viability [11, 20] 114% | viability [11, 23] 108% | viability [11, 24] 112% | viability [11, 27] 119% | viability [11, 28] 112% | viability [11, 31] 110% | viability [11, 32] 119% | viability [11, 33] 108% | viability [11, 35] 111% | viability [11, 36] 110% | viability [11, 37] 103% | viability [11, 38] 102% | viability [11, 39] 113% | viability [11, 40] 107% | viability [11, 43] 112% | viability [11, 44] 123% | viability [11, 48] 145%

COc1cc2nccc(Oc3ccc(NC(=O)Nc4cc(C)on4)c(Cl)c3)c2cc1OC
3.28: SSMD [9]
inactive: fold change [8, 13] 1.35 | plate-normalised HSF1 focus index [9] 1.19 | z-score [10, 17] -0.36 | viability [11, 19] 115% | viability [11, 20] 105% | viability [11, 21] 104% | viability [11, 23] 109% | viability [11, 25] 101% | viability [11, 27] 107% | viability [11, 28] 106% | viability [11, 31] 113% | viability [11, 35] 113% | viability [11, 39] 133% | viability [11, 40] 109% | viability [11, 43] 138% | viability [11, 47] 150% | viability [11, 48] 104%
2010: cell count [8, 16]
active: AC50 [1] 8.33 µM | AC50 [2] 18.7 µM | AC50 [3] 9.34 µM | AC50 [4] 5.9 µM | AC50 [6] 14.8 µM | IC50 [7] 9.34 µM | viability [11, 22] 96.5% | viability [11, 24] 100% | viability [11, 26] 94.7% | viability [11, 29] 92.6% | viability [11, 30] 93.9% | viability [11, 32] 96.2% | viability [11, 33] 98.1% | viability [11, 34] 86.6% | viability [11, 36] 88.6% | viability [11, 37] 92.2% | viability [11, 38] 87.4% | viability [11, 41] 88.2% | viability [11, 42] 91.5% | viability [11, 44] 93.1% | viability [11, 45] 81.9% | viability [11, 46] 86.1% | viability [11, 49] 70.8% | viability [11, 50] 82.8%
0.722: fold change [8, 14]
7170: cell count [9]
2720: cell count [8, 15]
0.933: z-score [10, 18]
